Experimental findings from PubChem BioAssay (EPA / NIEHS) are described below.

SMILES strings stand for the structures. Active and inactive are the calls of the source. How the source made its calls: active means hit-call score of the fitted dose curve at least 0.9, where 1 is the maximum; inactive means score below 0.9.

The assay is described as follows: ATG_EGR_CIS: Attagene CIS-FACTORIAL HepG2 Assay for human Early Growth Response 1 (EGR1) (AID 2282938). As to conditions: HepG2 Attagene CIS-FACTORIAL EGR reporter mRNA; actives raise or lower the signal. The method, boiled down:
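HepG2, transient MRTU transfection (cis promoters), 24 h compound. RNA → RT (oligo-dT) → PCR → 6-FAM labelling → HpaI cut → CE fluorescence. Bidirectional fit, DMSO baseline.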
On to `CC(C)=CCC[C@H](C)CCO`, for which the result was inactive.

On to `CCCCC/C=C\C/C=C\CCCCCCCC(=O)OC`, for which the AC50 (as a rule, the concentration at which the activity in the assay is half-maximal) was 100 µM (active).

Take `S=C(NC1CCCCC1)NC1CCCCC1`: the molecule was classed as inactive. Still for that read-out and setting: then `Cc1cccc(OCCOc2cccc(C)c2)c1`, with “inactive”; and `O=S(=O)(Oc1ccc(Cl)cc1Cl)c1ccccc1`, with “inactive”. `CC(C)CCCC(C)CC=O` (stereo not given): the result was inactive. Same read-out and setting: then `CC(C)(C)C(=O)CCc1ccc(Cl)cc1`, with “inactive”. Consider `O=CN1CCCCC1`, for which the molecule was called inactive. The same measure, in the same setting: then `O=Cc1ccc(CO)o1`, with “inactive”. The same measure, in the same setting: then `CO[Si](CCC1CCC2OC2C1)(OC)OC` (stereo not given), with “inactive”. Same read-out and setting: then `N#[N+]c1ccc2c(S(=O)(=O)[O-])cccc2c1O`, with “inactive”; and `Cc1cc(=O)n(-c2ccccc2)n1C`, with “inactive”; and `N[C@H]1C(O)O[C@H](CO)[C@H](O)[C@@H]1O` (stereo not given in full), with “inactive”.

`O=C(c1ccccc1)c1ccc(O)c(O)c1O`: the molecule was called inactive. Same read-out and setting: then `Cc1cccc(C(=O)O)c1`, with “inactive”; and `COC(=O)c1c(C)cc(O)c(C)c1O`, with “inactive”; and `Cc1cc(C)c(C)c(O)c1`, with “inactive”. For the molecule `O=S1(=O)OC(c2ccc(O)cc2)(c2ccc(O)cc2)c2ccccc21`, the molecule was classed as inactive. Regarding `CCN(Cc1cccc(S(=O)(=O)O)c1)c1ccc(C(=C2C=CC(=[N+](CC)Cc3cccc(S(=O)(=O)[O-])c3)C=C2)c2ccccc2)cc1`, the molecule was called inactive. For the molecule `O=C(Nc1ccccc1)c1ccccc1O`, the outcome was inactive. Still for that read-out and setting: then `CC(=O)NS(=O)(=O)c1ccc(N)cc1`, with “inactive”; and `CCO[Si](CCCN=C=O)(OCC)OCC`, with “inactive”. The same measure, in the same setting: then `C=C(C)CCO`, with “inactive”. The same measure, in the same setting: then `CCCCCCCCCCc1ccccc1`, with “inactive”; and `CCCCCCC(O)CO` (stereo not given), with “inactive”; and `CCOC(=O)[C@H](C)O`, with “inactive”.

With `CC(=O)OCCC1CCCCC1`, the outcome was inactive. The same measure, in the same setting: then `O=C1CCCC(=O)O1`, with “inactive”. Same read-out and setting: then `CCCCC(CC)CCC(CC(C)C)OS(=O)(=O)O` (stereo not given), with “inactive”. Still for that read-out and setting: then `CC(CC=O)c1ccccc1` (stereo not given), with “inactive”; and `CC1=CC[C@H]2C[C@@H]1C2(C)C`, with “inactive”. As for `O=C1c2cccc(O)c2C(=O)c2c(O)cc(CO)cc21`, the molecule was called inactive. Consider `C(=CC=Nc1ccccc1)C=CNc1ccccc1`, for which the molecule was classed as inactive. On the same count and under the same terms, then `C#CC1(O)CC[C@H]2[C@@H]3CCC4=CCCC[C@@H]4[C@H]3CC[C@@]21C` (stereo not given in full), with “inactive”. Consider `COc1cc(NC(=O)CC(C)=O)c(OC)cc1Cl`, for which the molecule was classed as inactive. Take `CNC(=S)N(C)C`: the call was inactive. As for `COc1ccc(-c2coc3cc(O)ccc3c2=O)cc1`, the molecule was called inactive.

For `O=c1n(CCO)c(=O)n(CCO)c(=O)n1CCO`, the result was inactive. `CC(=O)C=CC1C(C)=CCC(C)C1(C)C` (stereo not given): the molecule was called inactive.

As to `C=C(C)[C@H]1CC=C(C)CC1`, the molecule was called inactive.
